Laboratory results as given in PubChem BioAssay.
Calls of active or inactive are those of the source. Unless noted, how the calls were made is not given here.

How the values were obtained:
[1] = compounds binding Alexa647 anti-His antibody – biochemical, small-molecule microarray, 635 nm fluorescence, artefact control for SMM control protein annotation, primary screen (AID 1128); settings: higher = more signal;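 further: score merges feature fluorescence with signal-to-noise for each printed compound spot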
[2] = system: Human papillomavirus type 1a E7 protein (residues 1-88); test: HPV1a E7 small-molecule binders, primary screen, biochemical, small-molecule microarray, residues 1-88, 635 nm (AID 1129); settings: small-molecule microarray binding, fluorescence 635 nm; higher = more signal
[3] = biological target: Focal adhesion kinase 1 (Homo sapiens) (UniProt Q05397); test: PTK2 protein binding on printed compound slides – biochemical, small-molecule microarray, 635/667 nm fluorescence, BSA, DTT, primary screen (AID 1130); settings: 635 nm fluorescence, higher = more signal;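 further: composite of spot emission at 667 nm and signal to noise over triplicate slides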
Focal adhesion kinase 1 (Homo sapiens), sequence (Q05397 whole entry, looked up): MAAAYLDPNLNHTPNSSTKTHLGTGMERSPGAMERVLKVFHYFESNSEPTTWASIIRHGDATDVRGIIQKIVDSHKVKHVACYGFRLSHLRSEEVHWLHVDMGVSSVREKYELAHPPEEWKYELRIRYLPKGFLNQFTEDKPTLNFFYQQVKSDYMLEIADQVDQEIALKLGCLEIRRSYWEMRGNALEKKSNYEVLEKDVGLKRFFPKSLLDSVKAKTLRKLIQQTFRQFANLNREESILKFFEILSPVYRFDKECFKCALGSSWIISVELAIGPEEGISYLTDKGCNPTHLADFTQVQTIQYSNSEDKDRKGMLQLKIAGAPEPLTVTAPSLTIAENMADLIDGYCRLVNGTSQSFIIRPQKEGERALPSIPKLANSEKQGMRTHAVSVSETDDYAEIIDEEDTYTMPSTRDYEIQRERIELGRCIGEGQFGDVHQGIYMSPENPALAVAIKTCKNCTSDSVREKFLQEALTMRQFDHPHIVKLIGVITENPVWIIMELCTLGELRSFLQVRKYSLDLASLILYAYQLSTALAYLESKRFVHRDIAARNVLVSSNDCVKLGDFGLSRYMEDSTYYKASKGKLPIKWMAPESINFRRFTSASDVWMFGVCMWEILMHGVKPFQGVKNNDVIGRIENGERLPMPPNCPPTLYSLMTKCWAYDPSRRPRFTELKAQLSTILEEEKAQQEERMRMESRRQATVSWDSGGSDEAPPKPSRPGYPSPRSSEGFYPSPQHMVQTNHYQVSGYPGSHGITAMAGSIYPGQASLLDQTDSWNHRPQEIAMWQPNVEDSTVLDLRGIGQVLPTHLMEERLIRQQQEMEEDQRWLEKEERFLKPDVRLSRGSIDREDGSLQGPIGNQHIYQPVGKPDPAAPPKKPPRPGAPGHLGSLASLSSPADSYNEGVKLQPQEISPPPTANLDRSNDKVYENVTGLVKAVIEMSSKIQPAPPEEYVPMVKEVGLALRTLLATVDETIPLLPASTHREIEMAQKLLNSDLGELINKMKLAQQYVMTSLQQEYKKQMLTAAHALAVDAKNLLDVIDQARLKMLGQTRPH

[4] = system: Fibrinogen (Alexa647-labelled); test: Alexa647-fibrinogen binding to printed small molecules – biochemical, small-molecule microarray, 635/667 nm fluorescence, artefact control for SMM control-protein annotation, profiling panel (AID 1131); settings: fibrinogen-A647 binding fluorescence, higher = more signal;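 further: z-score merges 667 nm fluorescence with per-spot signal-to-noise over triplicate slides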
[5] = biological target: Follistatin (Homo sapiens) (UniProt P19883); test: FST protein binding to printed compounds – biochemical, small-molecule microarray, 635/667 nm fluorescence, primary screen (AID 1132); settings: 635 nm fluorescence, higher = more signal
Follistatin (Homo sapiens), sequence (P19883 whole entry, looked up): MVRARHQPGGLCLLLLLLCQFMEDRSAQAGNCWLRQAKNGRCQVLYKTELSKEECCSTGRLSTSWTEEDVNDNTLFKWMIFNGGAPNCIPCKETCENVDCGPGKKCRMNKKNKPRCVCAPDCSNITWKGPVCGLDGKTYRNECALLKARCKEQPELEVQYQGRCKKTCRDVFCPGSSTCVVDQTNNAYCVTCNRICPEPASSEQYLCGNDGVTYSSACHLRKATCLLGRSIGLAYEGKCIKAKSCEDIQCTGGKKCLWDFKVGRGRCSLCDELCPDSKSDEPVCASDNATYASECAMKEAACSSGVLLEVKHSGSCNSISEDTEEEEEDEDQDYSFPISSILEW

[6] = biological target: Fibroblast growth factor 2 (Homo sapiens) (UniProt P09038); test: basic fibroblast growth factor binding to printed compounds – biochemical, small-molecule microarray, 635/667 nm fluorescence, primary screen (AID 1133); settings: FGF2, fluorescence 635/667, higher = more signal
Fibroblast growth factor 2 (Homo sapiens), sequence (P09038 whole entry, looked up): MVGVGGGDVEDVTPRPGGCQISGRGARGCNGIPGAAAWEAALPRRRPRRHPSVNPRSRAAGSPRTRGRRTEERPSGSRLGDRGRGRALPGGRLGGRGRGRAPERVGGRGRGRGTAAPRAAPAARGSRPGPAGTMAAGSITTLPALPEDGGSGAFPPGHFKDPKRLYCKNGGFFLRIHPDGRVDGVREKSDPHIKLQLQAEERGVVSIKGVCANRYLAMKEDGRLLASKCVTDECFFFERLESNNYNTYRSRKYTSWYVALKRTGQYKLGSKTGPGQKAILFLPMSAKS

[7] = JC-1 mitochondrial potential readout, lung cancer cells – cell-based, A549, JC-1 fluorescence, basal, 24 h, 100 nL, profiling panel (AID 1138); settings: higher = more signal;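 further: A549 lung adenocarcinoma cells under basal conditions with no added stimulus; test concentration not given here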
Lefty1 = Lefty1 protein binding to printed compounds – biochemical, small-molecule microarray, 635/667 nm fluorescence, primary screen (AID 1139); settings: fluorescence 635/667, higher = more signal
[8] = system: wheat germ agglutinin (Triticum aestivum), Alexa647-labelled; test: Alexa647-WGA lectin binding to printed small molecules – biochemical, small-molecule microarray, 635/667 nm fluorescence, artefact control for SMM control-protein annotation, profiling panel (AID 1140); settings: WGA-A647 binding, 635 nm fluorescence, higher = more signal;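 further: score merges 667 nm feature emission with signal to noise over triplicate slides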
[9] = biological target: Luciferin 4-monooxygenase (Photinus pyralis) (UniProt P08659); test: inhibition of purified Photinus pyralis luciferase – biochemical, luminescence, purified enzyme, 2006 set, primary screen (AID 1141); settings: purified firefly luciferase, SteadyGlo luminescence, 30 min; higher = more signal, called active from +8 up or from −8 down;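 further: cell-free assay with purified firefly luciferase at 100 ng per well in PBS; test concentration not given here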
Luciferin 4-monooxygenase (Photinus pyralis), sequence (P08659 whole entry, looked up): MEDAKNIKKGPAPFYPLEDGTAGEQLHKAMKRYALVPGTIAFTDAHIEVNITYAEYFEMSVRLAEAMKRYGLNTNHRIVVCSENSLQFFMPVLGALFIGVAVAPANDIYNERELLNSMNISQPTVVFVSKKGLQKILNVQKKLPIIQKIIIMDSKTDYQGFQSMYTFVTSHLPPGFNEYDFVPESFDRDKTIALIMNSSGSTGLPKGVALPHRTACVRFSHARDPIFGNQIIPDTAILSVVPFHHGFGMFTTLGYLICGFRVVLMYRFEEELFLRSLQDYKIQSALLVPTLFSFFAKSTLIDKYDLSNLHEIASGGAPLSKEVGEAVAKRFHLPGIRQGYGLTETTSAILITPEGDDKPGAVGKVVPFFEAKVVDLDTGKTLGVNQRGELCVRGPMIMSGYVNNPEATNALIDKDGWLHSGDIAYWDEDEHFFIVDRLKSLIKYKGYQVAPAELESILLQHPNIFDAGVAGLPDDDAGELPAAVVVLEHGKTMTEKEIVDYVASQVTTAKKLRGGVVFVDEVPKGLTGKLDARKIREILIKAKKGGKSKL

[10] = system: Wnt5a (protein binding on small-molecule microarray); test: small molecules binding Wnt5a protein – biophysical, small-molecule microarray, 635/667 nm fluorescence, primary screen (AID 1142); settings: 635 nm fluorescence, higher = more signal;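 further: fluorescence read at 667 nm with signal to noise per printed feature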
[11] = ATP-based viability of Huh7 replicon cells – cell-based, CellTiter-Glo luminescence, basal, 48 h, cytotoxicity control for HCV replication inhibitor project, primary screen (AID 1143); settings: higher = more signal, called active from +8 up or from −8 down;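 further: Huh7 hepatoma cells carrying a hepatitis C replication reporter with no stimulus; test concentration not given here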
[12] = Pseudomonas biofilm growth suppression – PAO1 strain, BacTiter-Glo luminescence, LB-PBS, primary screen (AID 1144); settings: P. aeruginosa PAO1 biofilm, 12 h, higher = more signal
[13] = basal CRE-LacZ reporter activity in PC12 – cell-based, unstimulated, primary screen (AID 1145); settings: no forskolin, luminescence, 4.5 h, higher = more signal, called active from +8 up or from −8 down
[14] = forskolin-driven CRE-LacZ activity in PC12 – cell-based, CRE-LacZ reporter, forskolin-stimulated, primary screen (AID 1146); settings: luminescence, 4.5 h, higher = more signal, called active from +8 up or from −8 down;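 further: PC12 cells with 6xCRE LacZ reporter stimulated by forskolin 10 µM; beta-galactosidase reporter signal reflecting CREB driven transcription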
[15] = biological target: Streptavidin (Streptomyces avidinii) (UniProt P22629); test: compounds binding control protein streptavidin – biophysical, small-molecule microarray, 635/667 nm fluorescence, artefact control for SMM compound annotation, primary screen (AID 1147); settings: higher = more signal;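 further: signal reflects streptavidin binding to arrayed compounds as a control protein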
Streptavidin (Streptomyces avidinii), sequence (P22629 whole entry, looked up): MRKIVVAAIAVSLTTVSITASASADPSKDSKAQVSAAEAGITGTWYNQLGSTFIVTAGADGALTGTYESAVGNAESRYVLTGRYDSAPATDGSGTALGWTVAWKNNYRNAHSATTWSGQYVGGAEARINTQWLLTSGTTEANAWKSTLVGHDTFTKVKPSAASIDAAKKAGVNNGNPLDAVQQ

[16] = probe aInhba binding on compound microarray – biochemical, small-molecule microarray, 635/667 nm fluorescence, primary screen (AID 1148); settings: higher = more signal;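 further: score merges 667nm spot fluorescence with signal-to-noise for antibody binding to printed compounds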
Torsin-1A (Homo sapiens) [17] = biological target: Torsin-1A (Homo sapiens) (UniProt O14656); test: TOR1A wild-type binding on microarray – cell lysate, small-molecule microarray, lysate, 635/667 nm, primary screen (AID 1149); settings: COS7 hTOR1A-WT lysate, 635 nm fluorescence, higher = more signal
Torsin-1A (Homo sapiens), sequence (O14656 whole entry, looked up): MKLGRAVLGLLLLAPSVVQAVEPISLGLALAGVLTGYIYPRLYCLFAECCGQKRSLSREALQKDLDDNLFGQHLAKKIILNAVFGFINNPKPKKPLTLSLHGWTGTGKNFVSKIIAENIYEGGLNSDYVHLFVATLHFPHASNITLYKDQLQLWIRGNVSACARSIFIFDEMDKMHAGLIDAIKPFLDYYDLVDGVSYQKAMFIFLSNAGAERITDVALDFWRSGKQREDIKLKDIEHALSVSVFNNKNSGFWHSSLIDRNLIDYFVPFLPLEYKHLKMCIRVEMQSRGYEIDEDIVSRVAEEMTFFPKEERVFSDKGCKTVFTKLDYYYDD

Torsin-1A (Homo sapiens) [18] = biological target: Torsin-1A (Homo sapiens) (UniProt O14656); test: torsin A mutant lysate binding on microarrays – cell lysate, small-molecule microarray, COS7 lysate, 635/667 nm fluorescence, primary screen (AID 1150); settings: COS7 hTOR1A mutant lysate, 635 nm fluorescence, higher = more signal;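 further: score pools 667 nm emission and signal to noise measuring lysate protein binding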
[19] = system: Sonic hedgehog protein (Shh); test: Sonic hedgehog microarray binding compounds – biochemical, small-molecule microarray, 635/667 nm fluorescence, primary screen (AID 1151); settings: 635 nm fluorescence, higher = more signal;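 further: Shh protein binding to compounds spotted on small-molecule microarray slides; score combines spot fluorescence intensity with signal-to-noise across triplicate slides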

Compound | composite z-score [1] | composite z-score [2] | composite z-score [3] | composite z-score [4] | composite z-score [5] | composite z-score [6] | z-score [7] | composite z-score (Lefty1) | composite z-score [8] | z-score [9] | composite z-score [10] | z-score [11] | z-score [12] | z-score [13] | z-score [14] | composite z-score [15] | composite z-score [16] | composite z-score (Torsin-1A (Homo sapiens) [17]) | composite z-score (Torsin-1A (Homo sapiens) [18]) | composite z-score [19]
Cc1ccc(F)cc1S(=O)(=O)N[C@@H]1CCN(C(=O)c2ccc(OC(C)C)cc2)C1 | 1.42 | 1.16 | 0.485 | 0.371 | 0.485 | 1.24 | 0.946 | 0.913 | 0.557 | -0.457 (inactive) | 0.336 | -0.798 (inactive) | 0.595 (inactive) | 2.66 (inactive) | -0.906 (inactive) | 0.224 | 0.143 | 0.0677 | 0.196 | 0.975
CC(C)CCC[C@@H](C)[C@H]1CC[C@@]2(C)C3=C(CC[C@]12C)[C@@]1(C)CC[C@H](OC(=O)c2ccc(N)cc2)C(C)(C)C1CC3 (stereo not given in full) | 0.467 | 0.398 | 0.108 | 0.483 | 0.552 | 0.612 | 1.32 | 0.552 | 0.0599 | -1.43 (inactive) | 0.279 | -0.793 (inactive) | -0.593 (inactive) | 1.39 (inactive) | -0.391 (inactive) | 0.143 | -0.208 | 0.315 | 0.273 | 0.49
CN(C)CCCNC(=O)[C@@]1(Cc2ccccc2I)c2ccccc2C(=O)N(Cc2ccccc2Cl)[C@H]1c1ccc(CO)cc1 | -0.528 | 1.08 | 0.224 | 0.788 | -0.292 | -0.717 | -1.18 | -0.615 | 0.73 | 0.122 (inactive) | 0.228 | -5.9 (inactive) | 0.599 (inactive) | 0.0548 (inactive) | 2.02 (inactive) | 0.592 | 0.397 | -0.155 | -0.609 | -0.0692
CCCCC(=C=CC[C@H](O)c1ccccc1OCCO)C[C@H](O)c1ccccn1 | 0.299 | 0.0909 | -0.255 | -0.196 | 1.29 | 1.37 | 0.717 | 1.15 | 0.458 | -0.109 (inactive) | -0.135 | -0.392 (inactive) | -0.0512 (inactive) | 6.34 (inactive) | -0.872 (inactive) | 0.597 | -0.0762 | 0.718 | 1.01 | 1.4
COCCOC(=O)N1C(=O)[C@@]2(c3ccccc31)[C@H](c1ccc(OCCO)cc1)N1[C@H](c3ccccc3)[C@H](c3ccccc3)OC(=O)[C@H]1[C@@H]2C(=O)NC[C@H](O)c1ccccc1 | 1.95 | 1.23 | 0.327 | 0.937 | 1.32 | 1.03 | 0.414 | 0.714 | 1.05 | -0.652 (inactive) | 0.385 | -1.49 (inactive) | 0.109 (inactive) | 0.891 (inactive) | 10.1 (active) | 0.258 | 0.268 | 1.19 | 0.662 | 2.04
CCCC=C(CCC)[C@@H](NS(=O)(=O)c1ccccc1)c1ccc(C(F)(F)F)cc1 | 0.438 | 1.21 | 1.03 | 0.979 | 0.831 | -0.0779 | -1.64 | 0.219 | 0.72 | 2.08 (inactive) | 0.135 | -1.21 (inactive) | 0.514 (inactive) | 0.0007 (inactive) | 1.11 (inactive) | 1.33 | 0.105 | 0.354 | 0.56 | 0.0898
